# High-throughput results: PubChem, National Center for Advancing Translational Sciences (NCATS)
# Most compounds without a hit are left out; they make up all but 5% or so of the library.
# VACV mCherry inh: vaccinia inhibition (mCherry reporter); Vaccinia virus mCherry reporter infection, fluorescence; Potency, µM (series often up to 36.5 µM), for the others: at the highest dose activity change, negative = inhibition, usual class: inhibitors; 310,000 compounds, 0.63% hits; AID 720579; calls by dose curve; tested in A549 cells; note: potency is the fitted concentration of half-maximal effect; nearly all actives have a fitted effect of over 35% in size
# VACV Venus inh: inhibitors of vaccinia virus (Venus reporter) | 330,000 compounds, 0.46% hits | AID 720580 | Vaccinia virus Venus reporter expression, fluorescence | Potency, µM (series often up to 36.5 µM), for inactives: at the highest dose activity change, negative = inhibition, actives largely listed as inhibitors; calls by dose curve; tested in A549 cells; note: potency is the fitted concentration of half-maximal effect; nearly all actives have a fitted effect of over 30% in size
# HCMV antiviral: blocks human cytomegalovirus replication. HFF cells, HCMV-luciferase reporter, 72 h; stronger effect = lower value. activity change, negative = inhibition, % at 57.5 µM. 410,000 compounds, 4.5% hits. AID 1259415; in the data active = activity change below about -60%; inconclusive = no clear call, values can overlap the other calls; inactive = above about -39%
#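 Compounds were evaluated in HFFs infected with an HCMV luciferase reporter virus (MOI 1 PFU/cell). Luciferase in lysates collected 72 h post infection served as the replication measure.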
# LmPK inh: blocks Leishmania mexicana pyruvate kinase activity; Q27686; purified LmPK, Kinase-Glo ATP luminescence, 1 h; Potency, µM (doses to about 57.5 µM), for inactives: at the top dose activity change, negative = inhibition, most hits filed as inhibitors; 290,000 compounds, 0.37% hits; note: potency is the fitted concentration of half-maximal effect
# Target sequence (Q27686 whole entry, looked up): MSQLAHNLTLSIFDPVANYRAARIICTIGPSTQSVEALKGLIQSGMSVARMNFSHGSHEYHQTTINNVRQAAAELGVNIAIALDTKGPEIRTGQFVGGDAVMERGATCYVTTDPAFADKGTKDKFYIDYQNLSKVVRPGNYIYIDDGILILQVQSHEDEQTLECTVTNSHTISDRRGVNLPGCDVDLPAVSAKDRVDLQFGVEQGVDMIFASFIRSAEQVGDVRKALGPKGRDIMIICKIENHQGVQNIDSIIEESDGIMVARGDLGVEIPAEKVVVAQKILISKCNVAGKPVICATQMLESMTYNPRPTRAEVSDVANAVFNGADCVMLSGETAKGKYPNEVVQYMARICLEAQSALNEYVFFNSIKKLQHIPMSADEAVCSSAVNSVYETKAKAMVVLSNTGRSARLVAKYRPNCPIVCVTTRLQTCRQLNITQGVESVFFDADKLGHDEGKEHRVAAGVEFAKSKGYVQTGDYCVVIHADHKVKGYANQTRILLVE
#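 0.1 nM LmPK, 0.5 mM PEP, 0.1 mM ADP; 50 mM imidazole pH 7.2, 7 mM MgCl2, 50 mM KCl; 1 h RT. Kinase-Glo luminescence readout, normalized to no-enzyme (full inhibition) and uninhibited wells.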
# Tb PYK inh: T. brucei pyruvate kinase inhibition; Q57TT1; TbPYK enzyme, Kinase-Glo Plus ATP luminescence, 45 min; Potency, µM (series often up to 76.8 µM), without a hit: top-dose activity, negative = inhibition, usual class: inhibitors; 410,000 compounds, 0.12% hits; AID 624173; note: potency is the fitted concentration of half-maximal effect; nearly all actives have a fitted effect of over 50% in size
#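 ADP (130 uM final) triggers the TbPYK reaction after compound addition; incubation is 45 min at room temperature. Kinase-Glo Plus is then added and luminescence imaged. Normalized data are fitted to concentration-effect curves.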
# Numbers without * were called inactive; i = inactive; ? = inconclusive; / = not tested or not shown; + = active, no number; [ ] = another dose, or the depositor's remark. Unless noted, calls come from the whole dose curve; as a rule, active = well fitted curve in the direction sought with a large enough effect; inconclusive = small, poorly fitted or top-dose-only effect, or another doubt; inactive = no such curve, though single readings can be large; an effect the other way counts as inactive or inconclusive. % is set by controls: 0 for no effect and ±100 for the full control effect.
SMILES,VACV mCherry inh,VACV Venus inh,HCMV antiviral,LmPK inh,Tb PYK inh
CC(C)(C)n1cnc2cc(NCc3ccccc3O)ccc21,-23%,-20%,53,3%,-8%
Nc1ncnc(N)c1N=Nc1ccccc1,?,?,-64*,-8%,-8%
N#CCCN(C1CCCCC1)S(=O)(=O)CCOc1ccccc1,/,-15%,12,4%,2%
O=C(O)c1ccc(OC2CSC2)cc1,/,-3%,-5,-14%,-4%
Fc1ccccc1CCNc1c2c(nc3ncnn13)CCCC2,-4%,?,-77*,2%,7%
Cc1ccc(S(=O)(=O)N(Cc2n[nH]c(=S)n2-c2ccccc2)c2ccccc2)cc1,i,-9%,0,-24%,7.9µM*
Cc1ccc(NC(=O)C2CC(O)CN2C(=O)Oc2ccccc2)c(C)c1 (stereo unspecified),-6%,-5%,26,3%,2%
Cc1ccc(S(=O)(=O)N2CCOCC2)cc1C(=O)NC(=S)N1CC(C)CC(C)C1 (stereo unspecified),/,/,-32,0%,2%
COc1ccc(CNC(=O)C2CCN(S(=O)(=O)N3CCCC3)CC2)cc1,/,/,+,-1%,0%
CC(C)CNc1nnnc2c1sc1nc(N3CCOCC3)c3c(c12)CC(C)(C)SC3,?,-16%,?,4%,2%
COc1cccc(/C=C2\SC(=O)N(CCC(=O)N3CCCCC3CCO)C2=O)c1 (stereo unspecified),/,/,-35,-13%,0%
O=C(Nc1ccc(Cl)c(Cl)c1)N1N=CCC1c1ccccc1 (stereo unspecified),-21%,-17%,-66*,-1%,2%
C=C1C(=O)C=C2CN(C(=O)c3ccccc3)[C@@](Cc3ccc(F)cc3)(C(=O)OC)[C@@H]12,?,8.9µM*,/,-2%,?
Cc1ccc(S(=O)(=O)NC2=C(N3CCN(Cc4ccccc4)CC3)C(=O)c3ccccc3C2=O)cc1,-7%,1%,-65*,-20%,-4%
CCOC(=O)C1CCCN(S(=O)(=O)c2ccc3c4c2CC(=O)N4CC(C)S3)C1 (stereo unspecified),?,-7%,-24,-2%,-9%
Cc1c(Cl)cccc1N(CC(=O)NC(C)c1ccccc1)S(C)(=O)=O (stereo unspecified),-5%,-8%,47,-1%,-2%
CC(O)C(=O)N/N=C/c1ccccc1C(=O)O (stereo unspecified),-14%,3%,-32,-1%,4%
CCN1CCN(Cc2ccc(NC(=O)c3cc(NC(=O)c4nccnc4N)cc(OC)c3)cc2C(F)(F)F)CC1,-1%,-16%,-1,5%,0%
CCc1c(C)nc2ncnn2c1NCCc1ccc(OC)cc1,/,/,-92*,-1%,-3%
O=C(Nc1ccc2nc(-c3ccccc3)[nH]c2c1)c1ccco1,-2%,-12%,-67*,-6%,-3%
Cc1cccc(OCCCC(=O)NC(C)C)c1,/,11µM*,41,-7%,-5%
Cc1ccc(C)c(N2CCN(CCCNC(=O)Cn3ncc4c5ccccc5n(C)c4c3=O)CC2)c1,-27%,-25%,-60*,/,-25%
CCC(C)[C@H]1CNCCN1CCc1cc(C(F)(F)F)cc(C(F)(F)F)c1 (stereo partly specified),?,16µM*,?,/,3%
COc1ccc(S(=O)(=O)NCCc2csc3nc(-c4ccccc4)nn23)cc1OC,-10%,-12%,13,/,-1%
Oc1ccccc1N1CCN(c2ncnc3scc(-c4ccc(F)cc4)c23)CC1,?,-16%,-81*,1%,3%
SMILES,VACV mCherry inh,VACV Venus inh,HCMV antiviral,LmPK inh,Tb PYK inh
CC(C)c1ccc(NC(=O)c2cc(S(=O)(=O)NCCC3=CCCCC3)ccc2F)cc1,-25%,-25%,?,/,1%
CCN(C(=O)c1cc(S(=O)(=O)N2CCc3ccccc32)cn1C)c1cccc(C)c1,-14%,-10%,-74*,/,-2%
O=C(CSc1nccc(=O)[nH]1)N1N=C2/C(=C/c3ccco3)CCCC2C1c1ccco1 (stereo unspecified),-13%,-15%,-11,1%,0%
CCOC(=O)c1cccc(Nc2nc(-c3cccnc3)nc3ccccc23)c1,/,22µM*,-21,-2%,-6%
COC(=O)C1(CCSC)NC(c2ccc(O)cc2)C2C(=O)N(c3ccc(F)cc3)C(=O)C21 (stereo unspecified),-1%,-9%,83,-5%,-4%
CC(/C=C/c1ccccc1)=N\NC(=O)CCc1ccccc1,/,/,-20,8%,-3%
CCc1ccc(/C=C2\SC(=S)N(CCCC(=O)NCCCN3CCOCC3)C2=O)cc1,?,?,-7,/,-4%
CC1CCN(CCOc2cccc(Br)c2)CC1,-11%,-5%,-22,-2%,3%
COc1ccc(NS(=O)(=O)c2ccc(-c3coc(C)n3)cc2)cc1,/,/,-26,6%,0%
O=C(c1ccc(F)cc1)N1CCN2C(=O)c3ccccc3C12c1ccccc1 (stereo unspecified),-12%,-5%,34,6%,-13%
O=C1NC(Cc2ccc(O)cc2)c2nc3ccc(F)cc3c(=O)n2-c2cc3ccccc3cc21 (stereo unspecified),?,?,-101*,/,3%
O=S(=O)(/N=C(/Sc1ccc(Cl)cc1)c1ccccc1)c1ccccc1,-16%,-16%,/,/,/
Cc1cccc2cc(C(c3nnnn3Cc3ccccc3)N3CCCc4ccccc43)c(=O)[nH]c12 (stereo unspecified),2%,-4%,-83*,7%,4%
CCC(c1nnnn1CS(=O)(=O)c1ccc(C)cc1)N1CCN(c2nc3ccccc3s2)CC1 (stereo unspecified),i,-19%,-64*,-3%,-4%
O=C(COc1ccccc1-c1ccccc1)N/N=C/c1ccncc1,-14%,-14%,-38,4%,5%
CSC[C@H](NC(=O)COc1cc2c(c3oc(=O)cc(C)c13)CCC(C)(C)O2)C(=O)O,/,/,2,3%,-9%
COc1ccc2[nH]c(=O)c(CN(Cc3cccs3)Cc3nnnn3C(C)(C)C)cc2c1,-27%,-17%,-67*,-4%,2%
CCOc1ccc(C(=O)Nc2ccccc2N2CCOCC2)cc1,/,-18%,?,0%,-6%
COc1ccc2cc3c(N)nn(C(=O)c4ccccc4[N+](=O)[O-])c3nc2c1,-3%,-22%,-70*,3%,-6%
Cc1nc2ccccc2c(=O)n1NC(=O)c1ccccc1F,/,/,52,-1%,-2%
COC(=O)c1ccc2c(=O)n(CCCCCC(=O)O)c(=S)[nH]c2c1,-19%,-9%,-63*,0%,-18%
O=C(COc1cccnc1[N+](=O)[O-])NCCc1ccc(Cl)cc1Cl,-10%,-18%,-64*,4%,-4%
CC1(C)Oc2ccc3ccc(=O)oc3c2/C(=C/NNC(N)=O)C1=O,/,/,-95*,-2%,0%
O=C(COC(=O)c1cc([N+](=O)[O-])ccc1Cl)NC1CCCC1,/,/,-10,-9%,-9%
Cc1[nH]c(=O)c(C#N)c(C)c1CSc1ncccn1,-10%,-12%,35,/,-2%
CC1(C)N=C(N)N=C(N)N1c1ccccc1,/,?,-30,-8%,-3%
